Screening data as filed in PubChem.
TGFb SMAD3 inh: blocks TGF-b signaling; 410,000 tested, 1.2% active; Potency, µM (series often up to 46.1 µM), for the others: top-dose activity, negative = inhibition, actives largely listed as inhibitors; AID 588855; HepG2 CAGA-GFP TGF-b/SMAD3 reporter, GFP fluorescence, 18 h; TGF-beta stimulated, 500 pg/mL final; note: % is set by controls: 0 for no effect and ±100 for the full control effect; nearly all actives have a fitted effect of over 65% in size
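Read-out: total well GFP (ex488/em500-530) summed from mean per-cell fluorescence. Cells: HEPG2 CAGA-GFP, 1% FBS DMEM, 18 h at 37 degrees C with 500 pg/mL final TGF-beta. Unstimulated wells served as the full-inhibition control; stimulated DMSO wells = 0%.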
HepG2 viability: counter-screen for TGF-b inhibitors: cytotoxicity in HepG2 cells. Potency, µM (titrated, usually from 46.1 µM), without a hit: at the top dose activity change, negative = cytotoxicity, usual class: cytotoxic. 410,000 tested, 0.76% active. AID 588856. HepG2 CAGA-GFP viability, ATP luminescence, 18 h
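CellTiter-Glo luminescence gave cytotoxicity after 18 hours at 37 degrees C. The cells were HepG2 CAGA-GFP in 1% FBS DMEM, stimulated with 500 pg/mL TGF-beta after compound addition. %Activity was normalised to no-cell wells (complete cell-killing) and DMSO (no toxicity), and curves were fitted and classified.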
DT40 TDP1 CPT: DT40-hTDP1 cell growth loss with CPT | chicken DT40 Tdp1-/-;hTDP1 cells + 20 nM CPT, ATP luminescence, 48 h | Potency, µM (top dose mostly 46.2 µM), for inactives: top-dose activity change, negative = growth inhibition, most hits filed as inhibitors | 420,000 tested, 12% active; note: % is set by controls: 0 for no effect and ±100 for the full control effect; nearly all actives have a fitted effect of over 55% in size
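Chicken DT40 Tdp1-/- cells complemented with human TDP1, 400 cells/well, exposed to compounds plus 20 nM camptothecin for at least 48 h at 37 C; viability read as ATP content by CellTiter-Glo luminescence.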
ATXN viability: cell viability loss in ATXN counter-screen; S2 cells (HEK-293 line with an ATXN2-luciferase reporter) viability, CellTiter-Fluor protease fluorescence, 24 h; Potency, µM (top dose mostly 56.7 µM), usual class: cytotoxic; 400,000 tested, 0.49% active; AID 651635; note: nearly all actives have a fitted effect of over 40% in size
DT40 TDP1 no CPT: qHTS for Inhibitors of human tyrosyl-DNA phosphodiesterase 1 (TDP1): qHTS in cells in absence of CPT; DT40 Tdp1-/- hTDP1 cells, no CPT, ATP luminescence, 48 h; Potency, µM (doses to about 46.2 µM), inactives show top-dose activity change, negative = growth inhibition, most hits filed as inhibitors; 420,000 tested, 15% active; note: % is set by controls: 0 for no effect and ±100 for the full control effect; nearly all actives have a fitted effect of over 55% in size
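Seeded 400 DT40-hTDP1 cells/well (vehicle DMSO, no 20 nM CPT); pinned compounds; ≥48 hr at 37 °C; CellTiter-Glo luminescence as viability measure.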
ATXN2 expr inh: reduces ATXN2 reporter expression in HEK-293 cells; HEK-293 ATXN2-luciferase reporter, luminescence, 24 h; Potency, µM (titrated, usually from 57 µM), inactives show top-dose activity change, negative = inhibition, actives largely listed as inhibitors; 360,000 tested, 0.72% active; AID 1745845; note: % is set by controls: 0 for no effect and ±100 for the full control effect; nearly all actives have a fitted effect of over 55% in size
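ATXN2-luciferase reporter cells (luciferase flanked by upstream and downstream ATXN2 gene portions) were treated 24 h at 37 °C with compounds at up to 57 uM. SteadyGlo luminescence gave expression; GF-AFC fluorescence gave viability.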
* marks the source's active call; other numbers are inactive results. Compounds with a hit are over-represented: about 17% of the library has one in this group of screens. Calls come from the whole dose curve; as a rule, active = well fitted curve in the direction sought with a large enough effect; inconclusive = small, poorly fitted or top-dose-only effect, or another doubt; inactive = no such curve, though single readings can be large; an effect the other way counts as inactive or inconclusive. Potency is the fitted concentration of half-maximal effect.

How did CS(=O)(=O)Nc1ccc2c(c1)[C@H]1C[C@H](CC(=O)NCc3cccc(F)c3)O[C@@H](CO)[C@H]1O2 do in these assays?
TGFb SMAD3 inh: 2.6%; HepG2 viability: -0.1%; DT40 TDP1 CPT: -18.1%; ATXN viability: inactive; DT40 TDP1 no CPT: -27.0%; ATXN2 expr inh: -5.9%

Results for N#Cc1cccc(NC(=O)c2cc(C3CCCCN3S(=O)(=O)c3ccccc3)on2)c1 (stereo not given) ?
TGFb SMAD3 inh: -28.5%; HepG2 viability: -2.1%; DT40 TDP1 CPT: inconclusive; ATXN viability: inactive; DT40 TDP1 no CPT: 16.4µM*; ATXN2 expr inh: -35.4%

How did COc1nnc(-c2ccc(C)c(S(=O)(=O)NCC3CCCO3)c2)c2ccccc12 (stereo not given) do in these assays?
TGFb SMAD3 inh: -8.5%; HepG2 viability: 9.2%; DT40 TDP1 CPT: inconclusive; ATXN viability: inactive; DT40 TDP1 no CPT: inconclusive; ATXN2 expr inh: 4.1%

How did Nc1nnc(SCC(=O)N2CCN(c3cccc(Cl)c3)CC2)n1-c1ccccc1 do in these assays?
TGFb SMAD3 inh: -0.3%; HepG2 viability: -51.9%; DT40 TDP1 CPT: inconclusive; ATXN viability: inactive; DT40 TDP1 no CPT: -12.0%; ATXN2 expr inh: -6.9%

What do the screens show for `CCCc1nc2ccc(Br)cn2c1Cc1cccc(Cl)c1`?
TGFb SMAD3 inh: -31.3%; HepG2 viability: -16.7%; DT40 TDP1 CPT: 6.51µM*; ATXN viability: inconclusive; DT40 TDP1 no CPT: 4.61µM*; ATXN2 expr inh: -1.4%

Results for COc1ccc(NC(=O)CC2C(=O)N(c3ccc(F)cc3)C(=O)N2Cc2ccc3c(c2)OCO3)cc1 (stereo not given) ?
TGFb SMAD3 inh: -14.9%; HepG2 viability: -26.1%; DT40 TDP1 CPT: -18.2%; ATXN viability: inconclusive; DT40 TDP1 no CPT: inconclusive; ATXN2 expr inh: 2.7%

How did Cc1cccc(Oc2nc3ccccn3c(=O)c2/C=C(\C#N)c2nc3ccccc3s2)c1C do in these assays?
TGFb SMAD3 inh: 2.0%; HepG2 viability: -3.4%; DT40 TDP1 CPT: 20.6µM*; ATXN viability: inactive; DT40 TDP1 no CPT: 4.61µM*; ATXN2 expr inh: 10.9%

How did CCOC(=O)c1c(C)[nH]c(CCC(=O)Nc2cc(C)ccc2OC)c1C do in these assays?
TGFb SMAD3 inh: inconclusive; HepG2 viability: -14.8%; DT40 TDP1 CPT: inconclusive; DT40 TDP1 no CPT: 16.4µM*

How did CCOC(=O)C1CCCN(c2cc(C)nc3c(-c4ccccc4OC)c(C)nn23)C1 (stereo not given) do in these assays?
TGFb SMAD3 inh: inconclusive; HepG2 viability: -12.8%; DT40 TDP1 CPT: 13µM*; ATXN viability: inactive; DT40 TDP1 no CPT: inconclusive; ATXN2 expr inh: 10.8%

How did Cc1ccc(OCC(=O)Nc2ccc(Cl)c(-c3nc4ncccc4o3)c2)c(C)c1 do in these assays?
TGFb SMAD3 inh: inconclusive; HepG2 viability: -19.0%; DT40 TDP1 CPT: inconclusive; DT40 TDP1 no CPT: 14.6µM*

Results for O=C(Nc1ccc(-c2nc3cc(NC(=O)c4ccc(F)cc4)ccc3o2)cc1)c1ccc(F)cc1 ?
TGFb SMAD3 inh: -1.3%; HepG2 viability: -45.2%; DT40 TDP1 CPT: 22.8%; ATXN viability: inactive; DT40 TDP1 no CPT: -1.6%; ATXN2 expr inh: 3.3%

How did Cc1noc(C)c1NC(=O)N(C)C[C@H]1Oc2c(NC(=O)Nc3ccccc3)cccc2C(=O)N([C@H](C)CO)C[C@@H]1C do in these assays?
TGFb SMAD3 inh: 3.6%; HepG2 viability: 38.5%; DT40 TDP1 CPT: inconclusive; ATXN viability: inactive; DT40 TDP1 no CPT: -62.3%; ATXN2 expr inh: -21.7%

Results for CN(C)S(=O)(=O)c1cccc(NC(=S)NC2CCCCC2)c1 ?
TGFb SMAD3 inh: 14.1%; HepG2 viability: -7.5%; DT40 TDP1 CPT: -22.3%; ATXN viability: inactive; DT40 TDP1 no CPT: -8.3%; ATXN2 expr inh: 4.7%
